# NPR1 antag: Natriuretic polypeptide receptor (hNpr1) antagonism - Primary qHTS; HEK293 hNpr1 GloSensor cGMP, ANP-stimulated luminescence; Atrial natriuretic peptide receptor 1 (Homo sapiens), P16066; 76,000 tested, 1.6% active; AID 1347048, 2019; Potency, µM (doses to about 46.3 µM), without a hit: at the top dose activity change, negative = inhibition, most hits filed as inhibitors; calls by dose curve; further: nearly all actives have a fitted effect of over 60% in size
#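 HEK293 cells stably expressing human Npr1 and cGMP GloSensor pGS-40F, loaded 2 h with 2% GloSensor reagent, given compound 30 min at room temperature. Luminescence read before and 20 min after 0.1 nM hNppA.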
# GPT2 inh: Primary qHTS assay for inhibitors of Glutamate pyruvate transaminase 2 (GPT2) | Alanine aminotransferase 2 (Homo sapiens), Q8TD30 | 100,000 tested, 0.25% active | Potency, µM (doses to about 57.7 µM), without a hit: at the top dose activity change, negative = inhibition, hits mostly inhibitors | Recombinant GPT2, coupled pyruvate oxidase/HRP Amplex Red fluorescence; further: nearly all actives have a fitted effect of over 60% in size
# Target sequence (Q8TD30 whole entry, looked up): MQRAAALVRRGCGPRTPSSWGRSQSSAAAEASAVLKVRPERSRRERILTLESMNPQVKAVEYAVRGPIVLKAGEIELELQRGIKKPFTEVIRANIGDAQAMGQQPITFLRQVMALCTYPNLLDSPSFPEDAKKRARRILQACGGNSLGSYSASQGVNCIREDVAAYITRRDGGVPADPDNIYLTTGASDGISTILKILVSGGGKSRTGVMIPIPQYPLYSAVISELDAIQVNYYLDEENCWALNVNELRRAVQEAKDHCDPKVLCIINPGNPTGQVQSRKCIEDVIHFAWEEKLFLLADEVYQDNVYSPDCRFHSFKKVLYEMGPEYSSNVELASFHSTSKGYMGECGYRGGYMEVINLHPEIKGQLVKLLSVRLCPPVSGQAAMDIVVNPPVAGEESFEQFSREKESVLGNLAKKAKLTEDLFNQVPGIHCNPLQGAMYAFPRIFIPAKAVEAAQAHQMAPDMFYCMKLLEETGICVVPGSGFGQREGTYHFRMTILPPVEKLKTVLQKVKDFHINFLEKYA
#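 Recombinant GPT2 (10ng/uL) with 250uM a-KG and 2mM L-alanine, 30 min at room temperature, in HEPES pH 7.5 buffer. Pyruvate detected by pyruvate oxidase/HRP/Amplex Red fluorescence after 30 min in the dark; AOA (50uM) as positive control.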
# FLuc inh: Firefly luciferase inhibition profiling of diverse chemical library using quantitative high-throughput screening; Luciferin 4-monooxygenase (Photinus pyralis), P08659; purified P. pyralis luciferase, luminescence, biochemical; Potency, µM (doses to about 115 µM), actives largely listed as inhibitors; 76,000 tested, 2.5% active; AID 1347043, 2019; further: nearly all actives have a fitted effect of over 65% in size
#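 Cell-free enzyme assay, 10nM P. pyralis luciferase, luciferin and ATP each at 10uM. Inhibition profiled over a 6-point titration, read as luminescence.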
# HEK cytotox: Cytotoxic Profiling in HEK 293 Cell Line of Diverse Libraries Using Quantitative High-Throughput Screening; HEK 293 viability, ATP luminescence (CellTiter-Glo), 48-72 h; Potency, µM (doses to about 115 µM), for the others: at the top dose activity change, negative = cytotoxicity, most hits filed as inhibitors; 94,000 tested, 6.6% active; further: nearly all actives have a fitted effect of over 60% in size
#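 HEK 293 cells at 250 cells/well were exposed to compounds by pintool transfer for 48 or 72 hr at 37 degree Celsius, 5% CO2. Viability was read as ATP-coupled luminescence with CellTiter-Glo after 10 min at room temperature.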
# NIH3T3 tox: Cytotoxic Profiling in NIH 3T3 Cell Line of Diverse Libraries Using Quantitative High-Throughput Screening; NIH 3T3 viability, CellTiter-Glo ATP luminescence, 48-72 h; Potency, µM (doses to about 96.7 µM), without a hit: at the top dose activity change, negative = cytotoxicity, usual class: inhibitors; 94,000 tested, 4.3% active; further: nearly all actives have a fitted effect of over 55% in size
#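 Cytotoxicity is measured as loss of cellular ATP: NIH 3T3 cells (400/well) are exposed to compound for 48 or 72 hr at 37 °C, then CellTiter-Glo luminescence is imaged after 10 min at room temperature.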
# * = called active by the depositor; i = inactive; u = inconclusive; x = not tested or not shown; [ ] = remark or other dose. Only some compounds are listed: those with a hit (about 10% of all), similar ones and a draw of the others. Unless noted, the call rests on the fitted dose curve; in most records, active means well fitted curve in the direction sought with a large enough effect; inconclusive means small, poorly fitted or top-dose-only effect, or another doubt; inactive means no such curve, though single readings can be large; an effect the other way counts as inactive or inconclusive. On the % scale 0 is the no-effect control and ±100 the full control effect; potency means the concentration at half of the fitted maximal effect.
SMILES,NPR1 antag,GPT2 inh,FLuc inh,HEK cytotox,NIH3T3 tox
NCc1ccccc1-c1ccc(OC(F)(F)F)cc1,x,i,x,56µM*,u
C[C@H]1[C@@H]2[C@@H](O)C([C@H](C)C(=O)NCc3ccc(F)cc3)CC[C@@]2(C)CC[C@@H]1NC(=O)c1ccccc1 (stereo not given in full),-2%,0%,i,40µM*,u
CN1CC(=O)N(c2ccccc2)Cc2c1ncnc2N1CCC(O)CC1,-11%,u,i,-19%,-30%
COc1ccc(C(=O)N2CCCn3nc(C)c(-c4ccccc4-c4ccccc4)c32)cn1,-18%[70.6 µM],-10%[88.5 µM],i,u,u
COc1ccc(CN2Cc3[nH]nc(-c4ccnn4C)c3CC2=O)cc1,-17%[70.6 µM],-2%[88.5 µM],i,112µM*,u
CC(C)NC(=O)c1ccccc1OCC1CCCN(Cc2nccs2)C1 (stereo not given),-7%,i,i,u,u
Cc1ccc2nc(CO[C@H]3CN(Cc4ccc(Cl)cc4)C[C@H]3F)[nH]c2c1,u,-9%[88.5 µM],i,89µM*,u
CNC(=O)c1cc(C2CC2)nc2onc(C3CCCN(C(=O)c4ccccc4Cl)C3)c12 (stereo not given),x,x,x,u,-27%
COc1ccc(-c2ccnc(-c3nnc(C)n3C(C)C)c2)cc1OC,2%[70.6 µM],4%[88.5 µM],i,-11%[172 µM],100µM*
O=C1NC(=NC2CCCCC2)C2(CCCN(CC3CC3)C2)N1c1cc(F)cc(F)c1 (stereo not given),x,2%,x,10µM*,32µM*
COc1ccc(F)cc1-c1cccc(C(=O)NCCNC(=O)c2cccnc2)c1,x,x,x,u,35µM*
O=C(NCc1cccc(C(F)(F)F)c1)C1CCc2nnc(-c3cccc(C(F)(F)F)c3)n21 (stereo not given),x,-1%,x,u,-25%
COc1ccc(C(=O)N2CCC(C(=O)N3CCC(c4nc5ncccc5[nH]4)C3)CC2)cc1 (stereo not given),x,i,x,-2%,-17%
CCCn1ncnc1C(C)Nc1cc(C(C)C)nc2cc(C)nn12 (stereo not given),4%,5%,i,u,35µM*
O=C1NCc2ccccc2CC12CCCN2Cc1ccc(F)cc1 (stereo not given),x,-17%,x,-4%,1%
COCCNC(=O)c1nc2c(o1)CCN(Cc1ccc(OC)cc1)CC2,-2%[70.6 µM],i,i,u,u
O=[S+]([O-])(c1cccs1)N1CC(N2CCc3ccccc32)C1,x,i,x,u,u
O=C(c1ccncc1)N1CCCC(CCc2ccc(F)cc2)C1 (stereo not given),u,-4%,i,40µM*,u
COc1cccc(CC(=O)N2CCCC(c3nc(-c4ccccc4)no3)CCNC(=O)CC2)c1 (stereo not given),-11%,1%,u,i,-30%
O=C(N1C[C@@H](CO)[C@H](c2ccncc2)C1)C1(c2ccccc2)CCCC1,-14%,i,i,-17%,-14%
CCOCCn1c(=O)n(Cc2c(C)noc2C)c2cc(C(=O)O)cnc21,5%,0%,i,i,0%
COc1ccccc1C(=O)N1CCCn2nc(C)c(-c3cccnc3N3CCOCC3)c21,5%[70.6 µM],-2%[88.5 µM],i,i,u
O=C(C1CCCN1C(=O)C1CCCC1)N1CCC(c2nc3ccncc3[nH]2)CC1 (stereo not given),x,5%,x,4%,-12%
CNC(=O)CCn1ncc2cc(OC3CCc4cccc(-c5cccc(CO)c5)c43)ccc21 (stereo not given),-1%[70.6 µM],-29%[88.5 µM],u,79µM*,u
COc1cccc(-c2noc(CC3CCN(C(=O)c4cc(OC)c(OC)c(OC)c4)CC3)n2)c1,-18%,-2%,i,45µM*,u
SMILES,NPR1 antag,GPT2 inh,FLuc inh,HEK cytotox,NIH3T3 tox
O=C(NCc1cccs1)c1cn2cc(-c3ccccc3)sc2n1,x,-22%,x,u,u
COc1ccc(C(=O)N[C@@H]2CCC[C@@H]2C(=O)NCCc2cccs2)cc1,2%,-16%,i,u,u
COc1ccccc1C(=O)NC1CCN(c2ccnc3ccnn23)CC1,x,4%,x,u,u
O=C(O)CCC(=O)N[C@H]1CCN2C(=O)c3cc(/C=C/c4ccccc4)ccc3NC(=O)[C@H]12,-8%[70.6 µM],0%[88.5 µM],u,-24%[172 µM],-19%[174 µM]
C=CCc1ccccc1OCCN(C)Cc1ccc(S(C)(=O)=O)cc1,-13%,0%,i,40µM*,u
COc1nc2nc(CCc3ccccc3)n(C)c2cc1Nc1ccncn1,-4%[70.6 µM],-9%[88.5 µM],50µM*,-3%[172 µM],u
CCN1CC(C(=O)NCc2cccc(-c3ccccc3)c2)CCC1=O (stereo not given),u,i[11.5 µM],i,35µM*,u
CN(Cc1cn(C)c2ccccc12)C1CCc2nn(CC3CC3)c(=O)n2CC1 (stereo not given),-3%,3%,i,32µM*,35µM*
COc1ccc(-c2cc(-c3ccccc3O)cn3cncc23)cc1,-23%[70.6 µM],-9%[88.5 µM],i,100µM*,u
Cc1ccc(Nc2ccnc(N3CCCC3C(=O)N3CCN(Cc4ccccc4)CC3)n2)cc1 (stereo not given),x,i,x,14µM*,35µM*
CCCCC(=O)N1CCc2c(nc3cc(-c4ccccc4Cl)[nH]n3c2=O)C1,-6%,5%,i,u,16µM*
O=C(c1ccc(CCC2COc3ccccc3O2)cc1)N1CCCCC1 (stereo not given),u,-6%,35µM*,u,u
c1ccc(CN2CCNc3cc(-c4ccncc4)ncc3C2)cc1,2%[70.6 µM],u,u,u,-19%[138 µM]
OC1(c2csc(CN3CCOCC3)n2)CCN(CC2CCCCC2)CC1,0%[70.6 µM],i,i,i,-6%[174 µM]
